# Assay results reported in PubChem BioAssay (Tox21).
# Where “and” joins values, the source holds several entries; their conditions need not be identical. Equal entries are not always repeated. Unmarked numbers belong to inactive results. Results filed as inconclusive are left out. Where a call stands in place of a potency, no number is given. Calls of active or inactive are those of the source. Calls come from the whole dose curve. Non-standard residues stand in square brackets, D forms with d. Residues, ends and D or L forms follow the SMILES beside them. pGlu = O=C1CC[C@@H](C(=O)O)N1
# Experiments:
# [1] = target: Acetylcholinesterase (Homo sapiens) (UniProt P22303); experiment: Acetylcholinesterase (AChE) small molecule antagonists: colormetric cell-based qHTS assay (AID 1347395); note: nearly all actives have a fitted effect of over 30% in size
# Outline: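 SH-SY5Y cells; cpd 30 min 37 C; + DTNB/acetylthiocholine, 90 min 37 C; colorimetric thiocholine read; qHTS.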
# [2] = target: Acetylcholinesterase (Homo sapiens) (UniProt P22303); experiment: Acetylcholinesterase (AChE) small molecule antagonists: enzyme-based qHTS assay (AID 1347397); settings: Potency: AChE enzyme activity inhibition; outcome: AChE enzyme activity inhibition; note: nearly all actives have a fitted effect of over 55% in size; note: potency is the fitted concentration of half-maximal effect
# Outline: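 Recombinant human AChE, dispensed at 50 mU/mL, was preincubated with Tox21 10K compounds or DMSO vehicle for 30 min at room temperature. DTNB plus acetylthiocholine was then added, and thiocholine was measured colorimetrically after a further 10 min.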
# [3] = target: Acetylcholinesterase (Homo sapiens) (UniProt P22303); experiment: Acetylcholinesterase (AChE) small molecule antagonists: fluorescence cell-based qHTS assay (AID 1347398); settings: Potency: AChE activity; outcome: AChE activity; note: nearly all actives have a fitted effect of over 50% in size; note: potency is the fitted concentration of half-maximal effect
# Outline: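 Human SH-SY5Y cells were plated overnight at 37 C, exposed to compound for 30 min at 37 C, 5% CO2, then given acetylthiocholine plus Thiolite Green for 40 min at room temperature; thiocholine fluorescence (Ex/Em 490/520 nm) reports endogenous AChE activity.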
# [4] = target: Acetylcholinesterase (Homo sapiens) (UniProt P22303); experiment: Acetylcholinesterase (AChE) small molecule antagonists: enzyme-based qHTS assay with human liver microsomes (AID 1347399); settings: Potency: qHTS inhibition; outcome: qHTS inhibition; note: nearly all actives have a fitted effect of over 60% in size
# Outline: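 Recombinant human AChE (50 mU/mL in the enzyme mix) and human liver microsomes (0.25 mg/mL final) were preincubated with compound and NADPH (0.25 mg/mL final) for 30 min at 37 C. Acetylthiocholine/DTNB was then added; thiocholine was read colorimetrically after 10 min at room temperature.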
# Sequence of Acetylcholinesterase (Homo sapiens) (P22303 whole entry, looked up): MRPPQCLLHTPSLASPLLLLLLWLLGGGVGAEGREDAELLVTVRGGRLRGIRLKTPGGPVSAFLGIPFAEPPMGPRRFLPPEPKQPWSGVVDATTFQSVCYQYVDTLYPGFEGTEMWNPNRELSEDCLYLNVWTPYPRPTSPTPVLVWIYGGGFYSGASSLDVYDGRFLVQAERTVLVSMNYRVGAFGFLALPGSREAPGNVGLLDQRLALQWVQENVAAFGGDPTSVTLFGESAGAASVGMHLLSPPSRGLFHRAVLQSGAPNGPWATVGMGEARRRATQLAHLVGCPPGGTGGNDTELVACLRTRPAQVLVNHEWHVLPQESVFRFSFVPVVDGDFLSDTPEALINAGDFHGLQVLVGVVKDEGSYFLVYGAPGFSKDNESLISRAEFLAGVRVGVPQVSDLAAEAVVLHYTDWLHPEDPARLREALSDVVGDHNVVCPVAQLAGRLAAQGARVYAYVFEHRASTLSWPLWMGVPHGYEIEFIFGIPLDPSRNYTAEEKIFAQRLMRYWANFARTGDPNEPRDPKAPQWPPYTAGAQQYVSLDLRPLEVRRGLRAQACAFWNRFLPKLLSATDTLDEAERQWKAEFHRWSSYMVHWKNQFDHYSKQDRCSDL
SMILES,Potency [1],Potency [2],Potency [3],Potency [4]
O=C1NC(=O)c2ccccc21,inactive,inactive,inactive,inactive
CCCCCCCCC,inactive,inactive,inactive,inactive
O=C(OCCCCCOC(=O)c1ccccc1)c1ccccc1,inactive,inactive,inactive,inactive
c1ccc(Nc2ccccc2)cc1,inactive,inactive,inactive,inactive
CC(O)CO (centres undefined),inactive,inactive,inactive,inactive
CCCCCCCN,inactive,inactive,inactive,inactive
CCCCCCCCCCCCCCCC[N+](C)(C)CC,inactive,71.2 µM (active),63.5 µM (active) and 38.9 µM (active),inactive
COc1cccc(CCc2ccccc2OCC(CN(C)C)OC(=O)CCC(=O)O)c1 (centres undefined),inactive,inactive,inactive,inactive
CC/C=C\CCOC(=O)c1ccccc1O,inactive,inactive,inactive,inactive
O=C1OC(=O)C2CC=CCC12 (centres undefined),inactive,inactive,inactive,inactive
CCCCCCCOC(=O)c1ccc(O)cc1,inactive,inactive,inactive,inactive
O=C(O[C@@H](C(=O)O)[C@@H](OC(=O)c1ccccc1)C(=O)O)c1ccccc1,inactive,inactive,inactive,inactive
C#CCN(C)CCCOc1ccc(Cl)cc1Cl,inactive,inactive,inactive,inactive
C#C[C@]1(O)CC[C@H]2[C@@H]3CCc4cc(O)ccc4[C@H]3CC[C@@]21C,inactive,inactive,inactive,inactive
C=C1CC/C=C(\C)CC[C@@H]2[C@@H]1CC2(C)C,inactive,inactive,inactive,inactive
Clc1ccc(C(c2ccccc2Cl)C(Cl)Cl)cc1 (centres undefined),inactive,inactive,inactive,inactive
O=C(O)/C=C/c1cnc[nH]1,inactive,inactive,inactive,inactive
CCCCCCCCCC=O,inactive,inactive,inactive,inactive

SMILES,Potency [1],Potency [2],Potency [3],Potency [4]
COc1ccc(-c2cc(C(F)F)nn2-c2ccc(S(N)(=O)=O)cc2)cc1F,inactive,inactive,inactive,inactive
Cc1c(N(C)C)c(=O)n(-c2ccccc2)n1C,inactive,inactive,inactive,inactive
CCCCCCCC(=O)OCCCCCC,inactive,inactive,inactive,inactive
N#CCCN(CCO)CCO,inactive,inactive,inactive,inactive
CCO[Si](CCCS)(OCC)OCC,inactive,inactive,inactive,inactive
COC(=O)c1ccccc1,inactive,inactive,inactive,inactive
CCCCC1(COC(=O)CCC(=O)O)C(=O)N(c2ccccc2)N(c2ccccc2)C1=O,inactive,inactive,inactive,inactive
C=CCOC(=O)c1ccc(C(=O)OCC=C)c(C(=O)OCC=C)c1,inactive,inactive,inactive,inactive
C[C@]1(Cn2ccnn2)[C@H](C(=O)O)N2C(=O)C[C@H]2S1(=O)=O,inactive,inactive,inactive,inactive
Nc1cc(=O)[nH]c(N)n1,inactive,inactive,inactive,inactive
Cc1ccc(Cl)c(N)c1Cl,inactive,inactive,inactive,inactive
CCCCCCCCCCCC(=O)Cl,inactive,inactive,inactive,inactive
CCNC(=O)[C@@H]1CCCN1C(=O)[C@H](CCCN=C(N)N)NC(=O)[C@H](CC(C)C)NC(=O)CNC(=O)[C@H](Cc1ccc(O)cc1)NC(=O)[C@H](CO)NC(=O)[C@H](Cc1c[nH]c2ccccc12)NC(=O)[C@H](Cc1cnc[nH]1)NC(=O)[C@@H]1CCC(=O)N1 ([pGlu]HWSYGLRP-NHEt),inactive,inactive,inactive,inactive
CC(=O)OC/C=C(/C)CCC=C(C)C,inactive,inactive,inactive,inactive
CC(=O)OC1CCCCC1,inactive,inactive,inactive,inactive
CC1(C)O[C@@H]2[C@@H](CO[C@@]3(COS(N)(=O)=O)OC(C)(C)O[C@@H]23)O1,inactive,inactive,inactive,inactive
N#CCc1ccc(Cl)cc1Cl,inactive,inactive,inactive,inactive
O=C(O)c1ccccc1Cl,inactive,inactive,inactive,inactive
